# Bioassay records (PubChem BioAssay)
# FMDV antiviral – blocks foot and mouth disease virus | 410,000 compounds, 1.2% hits | FMDV antiviral cell-based qHTS | Potency, µM (top dose mostly 57.9 µM), for inactives: at the top dose activity change, negative = inhibition, hits mostly inhibitors; calls by dose curve; tested in HEK293T cells; further: read-out not given here; potency means the concentration at half of the fitted maximal effect; nearly all actives have a fitted effect of over 45% in size
# VACV Venus inh – inhibitors of vaccinia virus (Venus reporter); Vaccinia virus Venus reporter expression, fluorescence; Potency, µM (highest dose often 36.5 µM), for inactives: at the top dose activity change, negative = inhibition, actives largely listed as inhibitors; 330,000 compounds, 0.46% hits; calls by dose curve; tested in A549 cells; further: potency means the concentration at half of the fitted maximal effect; nearly all actives have a fitted effect of over 30% in size
# VACV mCherry inh – inhibitors of vaccinia virus infection (mCherry reporter signal); Vaccinia virus mCherry reporter infection, fluorescence; 310,000 compounds, 0.63% hits; Potency, µM (series often up to 36.5 µM), for inactives: at the top dose activity change, negative = inhibition, actives largely listed as inhibitors; calls by dose curve; tested in A549 cells; further: potency means the concentration at half of the fitted maximal effect; nearly all actives have a fitted effect of over 35% in size
# HCV inh – inhibitors of hepatitis C virus infection; Potency, µM (series often up to 41.8 µM), without a hit: top-dose activity change, negative = inhibition, actives largely listed as inhibitors; AID 651820; 340,000 compounds, 3.4% hits; Huh7.5.1 HCVcc-Cre infection, luciferase reporter, 44 h; active means well fitted inhibition curve with a large enough effect; inconclusive means small, poorly fitted or top-dose-only effect, or another doubt; inactive means no such curve, though single readings can be large or run the other way; further: potency means the concentration at half of the fitted maximal effect
#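 1,000 cells/well; 4 h culture; + compound; + HCVcc-Cre (~0.5 moi); 44 h; luciferase substrate, RT 15 min; read 15 sec.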
# HCMV antiviral – human cytomegalovirus inhibition | HFF cells, HCMV-luciferase reporter, 72 h; hits give low values | activity change, negative = inhibition, % at 57.5 µM | 410,000 compounds, 4.5% hits | AID 1259415; in the data active means activity change below about -60%; inconclusive means no clear call, values can overlap the other calls; inactive means above about -39%
#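 Cell-based, HFFs, 1000 cells/well, 16 h 37C; cpds in DMSO + HCMV-luc, MOI 1 PFU/cell; 72 h 37C; OneGlo luminescence after 5 min RT; norm. to buffer vs Salinomycin 10uM.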
# The depositor's hits bear a star; i = inactive; ? = inconclusive; . = no result given; [ ] = dose if it differs, or a comment. In the library only some 7.3% were active in any assay of this set; here they are far more common. On the % scale 0 is the no-effect control and ±100 the full control effect.
SMILES,FMDV antiviral,VACV Venus inh,VACV mCherry inh,HCV inh,HCMV antiviral
CC(=O)Nc1ccc(C(=O)COC(=O)C2CC2C)c(F)c1 (configuration not stated),-16%,-9%,-26%,13µM*,2
CC(=O)Nc1ccc2c(CSc3nnc(-c4cccnc4)n3-c3ccc(C)cc3C)cc(=O)oc2c1,-11%,-15%,-16%,-20%,-20
O=C(c1ccccc1)c1ccc(C(=O)N2CCN(c3ccccc3O)CC2)cc1,?,-7%,-14%,.,-65*
COc1ccc(-c2cc(-c3nnc(-c4ccncc4)o3)c3ccccc3n2)cc1,-22%,-10%,-13%,0%,10
O=C(C[n+]1ccc(-c2cc(C(=O)Nc3cccc(C(F)(F)F)c3)c3ccccc3n2)cc1)c1cccc([N+](=O)[O-])c1,?,2%,-26%,13µM*,-66*
CC1CCCN(c2cccc3c2S(=O)(=O)N(Cc2cccc(F)c2)[C@@H](C)[C@H](c2ccccc2)O3)C1 (some centres not stated),.,.,.,.,-15
O=C(Cn1ncc2c([nH]c3ccccc32)c1=O)Nc1cccc(C(F)(F)F)c1,-8%,-10%,-1%,.,3
Cc1c(C(=O)N2CCN(Cc3ccc4c(c3)OCO4)CC2)sc2ncnc(N3CCN(c4ccccc4F)CC3)c12,28µM*,.,.,?,-76*
CC(C)COc1ccc(CNC(=S)Nc2ccccc2)cc1Cl,-7%,-16%,-26%,10µM*,-26
CCc1ccc(/C=C/C(=O)c2cc(Br)ccc(=O)c2O)cc1,-16%,?,.,?,-106*
CCn1c(O)c(N=NC(=O)c2ccc(CSc3nncn3C)cc2)c2ccccc21,-20%,?,-12%,?,?
C=Cc1ccc(Cn2c(C)c(C(=O)NCc3ccc(Cl)c(Cl)c3)sc2=O)cc1,-25%,-21%,6%,.,?
CCCCN(CC)CCCNC(=S)Nc1ccc2nc(N3CCN(C)CC3)cc(C)c2c1,-18%,-9%,-19%,-30%,-37
COCCOc1ccc(C(F)(F)F)cc1Nc1nc2ccccc2o1,2%,-23%,?,14µM*,21
Cc1cccc(OCC(O)CN2CC2)c1 (configuration not stated),-1%,-14%,-1%,.,8
CC(=O)C1=C(c2ccccc2)N(C(C)=O)n2c(nnc2C2CCCCC2)S1,-27%,-6%[7.34 µM],-13%[7.34 µM],.,-95*
CCN1C(=O)[C@H]2[C@H]3CN=C(SCc4ccc(C)cc4)N3[C@@](Cc3ccccc3)(C(=O)OC)[C@H]2C1=O,-19%,-21%,i,0.32µM*,-8
NC(=S)N/N=C/c1ccccc1OCc1cccc(Cl)c1,?,2µM*,1.8µM*,11µM*,.
CC(CNC(=O)c1ccc2c(c1)OCO2)c1ccc([N+](=O)[O-])cc1 (configuration not stated),-14%,-11%,-9%,-12%,-63*
Cc1ccc2ncc(C(=O)c3ccc(C)c(C)c3)c(S(=O)(=O)c3ccccc3)c2c1,-17%,-6%,-19%,.,-92*
CC(C)CC(NC(=O)c1ccc(Cl)cc1)C(=O)OCC(=O)c1ccc2c(c1)NC(=O)CO2 (configuration not stated),?,?,?,?,-103*
CCC(CO)Oc1cc(NCc2cccc(C)c2)c2ncn(C(C)C)c2c1 (configuration not stated),-12%,-14%,?,?,-76*
COC(=O)c1scc(-c2ccc(C)cc2)c1S(=O)(=O)N1CCN(c2ccccc2F)CC1,14%,1%,-16%,.,-14
COc1ccc2cc3[n+](cc2c1OC)CCc1cc2c(cc1-3)OCO2,?,?,-17%,?,-96*
C[C@H]1COC2=C1C(=O)C(=O)c1c2ccc2c1CCCC2(C)C,-23%,11µM*,11µM*,?,.
SMILES,FMDV antiviral,VACV Venus inh,VACV mCherry inh,HCV inh,HCMV antiviral
O=C(Cn1ccc(NC(=O)OCc2ccccc2)nc1=O)NCCCc1ccccc1,-5%,-18%,?,-2%,26
CC1CCC(N2CC(=O)N(C3CCCCC3)C(c3ccc(Cl)cc3)C2=O)CC1 (configuration not stated),-3%,-9%,0%,.,?
Cc1ccc(-n2nnc3c(sc4nc(C)c(C)cc43)c2=O)cc1Cl,13%,-6%,-15%,.,-27
Cc1ccccc1CN1CCc2c(OCC(=O)N3CCCc4ccccc43)cccc2C1=O,40µM*,?,-22%,13µM*,-62*
COCCNC(=S)N/N=C/c1ccc(N2CCOCC2)cc1,-6%,-18%,-24%,-29%,-97*
Nc1nn2c(-c3ccccc3)cc(=O)[nH]c2c1N=Nc1ccc(O)cc1,-5%,-8%,-20%,-14%,-31
